# In PubChem BioAssay (NCATS):
# “And” between values parts separate entries of the source, which are not always exact repeats. Equal entries are not always repeated. Records with an inconclusive call do not appear. Entries that show only a call come without a potency. The source made the active and inactive calls. Unless noted, calls follow the shape of the full dose curve. Square brackets hold non-standard residues; d marks the D form. Peptide text beside a SMILES is read from it. * marks the point of attachment. Nva = CCC[C@H](N)C(=O)O; Cbz = O=C(OCc1ccccc1)*
# Columns and labels:
# [1] = qHTS profiling of the MIPE4 collection as inhibitors of Plasmodium falciparum (3D7) proliferation (AID 743344; call rule not given here); settings: P. falciparum 3D7 in erythrocytes, SYBR Green DNA fluorescence, 72 h; at 28.5 µM unless noted
# In short: (§1)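 Parasite DNA was quantified by SYBR Green I fluorescence (ex 485, em 535 nm) after overnight lysis in saponin/Triton buffer at room temperature. Cultures at 0.3% parasitemia and 2.5% hematocrit were first exposed to compound for 72 h at 37 C; signals were normalised to artemisinin (0.29 uM) and vehicle wells.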
# [2] = qHTS profiling of the MIPE4 collection as inhibitors of Plasmodium falciparum (DD2) proliferation (Rep 2) (AID 743346; call rule not given here); settings: P. falciparum Dd2 in erythrocytes, SYBR Green DNA, 72 h; at 28.5 µM unless noted
# In short: as §1
# [3] = qHTS profiling of the MIPE4 collection as inhibitors of Plasmodium falciparum (HB3) proliferation (AID 743347; call rule not given here); settings: P. falciparum HB3 in erythrocytes, SYBR Green DNA, 72 h; at 28.5 µM unless noted
# In short: as §1
# [4] = qHTS for Inhibitors of the Functional Ribonucleoprotein Complex (vRNP) of Lassa (LASV) Arenavirus: LASV Primary Screen - GLuc reporter signal (AID 1347082; calls by dose curve; tested in HEK293 reporter line; also: nearly all actives have a fitted effect of over 60% in size; also: potency is read from the fitted curve at half-maximal effect); settings: LASV minigenome vRNP, Gaussia luciferase reporter; series mostly up to 57.5 µM
# [5] = qHTS for Inhibitors of the Functional Ribonucleoprotein Complex (vRNP) of Lassa (LASV) Arenavirus: Viability assay - alamar blue signal for LASV Primary Screen (AID 1347083; calls by dose curve; tested in HEK293 reporter line; also: nearly all actives have a fitted effect of over 80% in size; also: potency is read from the fitted curve at half-maximal effect); settings: cell viability, alamar blue fluorescence (LASV minigenome counter-screen); series mostly up to 57.5 µM
# [6] = qHTS for Inhibitors of the Functional Ribonucleoprotein Complex (vRNP) of Lymphocytic Choriomeningitis Arenaviruses (LCMV): Viability assay - alamar blue signal for LCMV Primary Screen (AID 1347085; calls by dose curve; tested in HEK293 reporter line; also: nearly all actives have a fitted effect of over 80% in size; also: potency is read from the fitted curve at half-maximal effect); settings: alamar blue viability counter-screen, LCMV vRNP screen cells; series mostly up to 57.5 µM
# [7] = molecular target: Nucleoprotein (Lymphocytic choriomeningitis virus (strain Armstrong)) (UniProt P09992); assay: qHTS for Inhibitors of the Functional Ribonucleoprotein Complex (vRNP) of Lymphocytic Choriomeningitis Arenaviruses (LCMV): LCMV Primary Screen - GLuc reporter signal (AID 1347086); settings: LCMV minigenome vRNP cell assay, Gaussia luciferase reporter; series mostly up to 57.5 µM; also: nearly all actives have a fitted effect of over 70% in size
# [8] = molecular target: Ubiquitin carboxyl-terminal hydrolase 1 (Homo sapiens) (UniProt O94782); assay: Inhibitors of USP1/UAF1: Pilot qHTS (AID 504865; active = well fitted curve in the direction sought with a large enough effect; an effect the other way counts as inactive or inconclusive; also: potency is read from the fitted curve at half-maximal effect; nearly all actives have a fitted effect of over 35% in size); settings: purified USP1/UAF1, Ub-rhodamine cleavage fluorescence; series mostly up to 114 µM
# In short: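 USP1/UAF1 complex (1nM) preincubated with compound 15 min at room temperature, then Ub-Rho substrate (150nM final) added. Fluorescence read kinetically at 480/540 nm, 6 reads every 60 seconds. Buffer: 50mM HEPES pH 7.8, 0.5mM EDTA, 0.1 mg/ml BSA, 1mM TCEP, 0.01% Tween-20.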
# [9] = S16 Schwann cell PMP22 intronic element beta-lactamase assay (AID 624044); settings: S16 rat Schwann cells, PMP22 element beta-lactamase FRET, 24 h; series mostly up to 38.3 µM; also: potency is read from the fitted curve at half-maximal effect; nearly all actives have a fitted effect of over 15% in size
# In short: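 Beta-lactamase reporter under a PMP22 intronic regulatory element in stable S16 rat Schwann cells; 24 h compound exposure. 460 nm blue signal normalized between DMSO (0%) and potassium clavulanate, with 535 nm FRET tracking viability; curves classed by r2 and response.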
# [10] = Primary qHTS for inhibitors of SARS-S pseudo-typed particle cell entry (AID 1479145); settings: SARS-S pseudotyped particle cell entry, luciferase reporter; series mostly up to 57.1 µM; also: nearly all actives have a fitted effect of over 45% in size; also: potency is read from the fitted curve at half-maximal effect
# [11] = Primary qHTS for inhibitors of MERS-S pseudo-typed particle cell entry (AID 1479149); settings: MERS-S pseudotyped particle entry, luciferase; series mostly up to 57.1 µM; also: nearly all actives have a fitted effect of over 60% in size
# [12] = Primary qHTS for Vero E6 cytotoxicity: counterscreen for inhibitors of SARS-S pseudo-typed particle cell entry (AID 1479150); settings: cell viability; series mostly up to 57.1 µM
# [13] = Cytotoxicity counterscreen for inhibitors of SARS-CoV-2 cell entry (AID 1645845); settings: cell viability (SARS-CoV-2 entry assay cells); series mostly up to 57.1 µM; also: nearly all actives have a fitted effect of over 50% in size; also: potency is read from the fitted curve at half-maximal effect
# In short: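 ATP-content luminescence (ATPLite 1step, 15 min RT) read after 48 h compound exposure of Expi293F cells stably expressing human ACE2; normalized to cells-only wells and media-only wells.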
# [14] = Primary qHTS to identify inhibitors of SARS-CoV-2 cell entry (AID 1645846); settings: SARS-CoV-2 pseudovirus cell entry assay, luminescence; activity change, negative = inhibition: at 57.1 µM (top of the series) unless noted; series mostly up to 57.1 µM; also: nearly all actives have a fitted effect of over 45% in size; also: potency is read from the fitted curve at half-maximal effect
# In short: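 Luminescence readout (Bright-Glo luciferase) 48 h after pseudoparticle addition. HEK293-ACE2 cells, 1500/well; compound pre-incubation 1 h; Normalized to spike PP and bald PP.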
# [15] = Inducers of the Endoplasmic Reticulum Stress Response (ERSR) in human glioma: Validation (AID 504836; active = well fitted curve in the direction sought with a large enough effect; an effect the other way counts as inactive or inconclusive); settings: human glioma cells, ER stress response reporter; series mostly up to 38.3 µM
# In short: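 ERSR induction read as luciferase luminescence (Bright-Glo, 10 min at room temperature) in stably transfected human U87-MG glioma cells exposed to compounds for 16 h, using GRP78 as sensor.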
# [16] = molecular target: Cytochrome P450 3A4 (Homo sapiens) (UniProt P08684); assay: qHTS Assay for Inhibitors and Substrates of Cytochrome P450 3A4 (AID 884; active = well fitted curve in the direction sought with a large enough effect; an effect the other way counts as inactive or inconclusive; also: potency is read from the fitted curve at half-maximal effect; nearly all actives have a fitted effect of over 50% in size); settings: recombinant CYP3A4, Luciferin-PPXE luminescence; series mostly up to 57.1 µM
# In short: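 Luminescent readout of luciferin produced by CYP3A4 (20 nM) dealkylation of Luciferin-PPXE, 25 uM (its KM). NADPH-driven reaction ran 60 min at RT after 10 min compound preincubation; data scaled to 57 uM ketoconazole as 100% inhibition.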
# [17] = molecular target: Cytochrome P450 3A4 (Homo sapiens) (UniProt P08684); assay: qHTS Assay for Activators of Cytochrome P450 3A4 (AID 885; active = well fitted curve in the direction sought with a large enough effect; an effect the other way counts as inactive or inconclusive; also: nearly all actives have a fitted effect of over 65% in size); settings: recombinant CYP3A4, Luciferin-PPXE luminescence, 60 min; series mostly up to 57.1 µM
# In short: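 Human CYP3A4 dealkylates Luciferin-PPXE to luciferin, which luciferase detection converts to light. Substrate was at its KM (25uM), buffer 200mM KPO4, reaction 60 min at RT.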
# [18] = Validation screen for inhibitors of Lassa infection (AID 463096); settings: Lassa virus infection, cell-based; series mostly up to 46.1 µM
# [19] = molecular target: Cytochrome P450 2C19 (Homo sapiens) (UniProt P33261); assay: qHTS Assay for Inhibitors and Substrates of Cytochrome P450 2C19 (AID 899; active = well fitted curve in the direction sought with a large enough effect; an effect the other way counts as inactive or inconclusive; also: potency is read from the fitted curve at half-maximal effect; nearly all actives have a fitted effect of over 60% in size); settings: recombinant CYP2C19, luciferin-H EGE luminescence; series mostly up to 57.1 µM
# In short: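 Reactions contain 5nM enzyme, 10uM Luciferin-H EGE (KM) and 50mM KPO4; compound preincubates 10 min at 37C, NADPH regeneration starts turnover for 60 min. Luminescence after detection reagent gives activity.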
# [20] = Primary qHTS for Huh7 cytotoxicity: counterscreen for inhibitors of MERS-S pseudotyped particle cell entry (AID 1479147); settings: cell viability read-out; series mostly up to 57.1 µM
# [21] = Confirmatory qHTS for VERO E6 Cytotoxicity Assay: Counterscreen for SARS-CoV-2 CPE Assay (AID 1508605); settings: cell viability luminescence; series mostly up to 20 µM; also: nearly all actives have a fitted effect of over 60% in size; also: potency is read from the fitted curve at half-maximal effect
# [22] = Confirmatory qHTS for activators (rescue) of SARS-CoV-2 Cytopathic Effect (CPE) (AID 1508606); settings: Vero E6 SARS-CoV-2 CPE rescue, viability luminescence; series mostly up to 20 µM; also: potency is read from the fitted curve at half-maximal effect; nearly all actives have a fitted effect of over 70% in size
# [23] = Confirmatory qHTS to identify inhibitors of SARS-CoV-2 cell entry (AID 1645844); settings: SARS-CoV-2 pseudotyped particle cell entry, luciferase; series mostly up to 57.2 µM; also: nearly all actives have a fitted effect of over 45% in size
# In short: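 Luminescence entry read-out after 48 h: spike-pseudotyped MLV particles (Wuhan-Hu-1, 19-aa C-terminal truncation) added to compound-pretreated (1 h) HEK293-ACE2 cells; Data were normalised to bald PP and spike PP wells.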
# [24] = molecular target: Alpha-galactosidase (Coffea arabica) (UniProt Q42656); assay: Counterscreen for Glucocerebrosidase Inhibitors: qHTS Assay for Coffee Bean alpha-Galactosidase at pH 4.5 (AID 957; active = well fitted curve in the direction sought with a large enough effect; an effect the other way counts as inactive or inconclusive); settings: purified coffee bean alpha-galactosidase, fluorogenic substrate; series mostly up to 76.9 µM
# In short: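 Fluorogenic read-out: 4-methylumbelliferone at Ex 365/Em 440 nm after NaOH/glycine stop (pH 10). Enzyme 2 nM, 4-MU-alpha-galactoside 80 uM, citrate buffer pH 4.5, 20 min RT; normalized to no-enzyme and enzyme controls.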
# Sequence of Nucleoprotein (Lymphocytic choriomeningitis virus (strain Armstrong)) (P09992 whole entry, looked up): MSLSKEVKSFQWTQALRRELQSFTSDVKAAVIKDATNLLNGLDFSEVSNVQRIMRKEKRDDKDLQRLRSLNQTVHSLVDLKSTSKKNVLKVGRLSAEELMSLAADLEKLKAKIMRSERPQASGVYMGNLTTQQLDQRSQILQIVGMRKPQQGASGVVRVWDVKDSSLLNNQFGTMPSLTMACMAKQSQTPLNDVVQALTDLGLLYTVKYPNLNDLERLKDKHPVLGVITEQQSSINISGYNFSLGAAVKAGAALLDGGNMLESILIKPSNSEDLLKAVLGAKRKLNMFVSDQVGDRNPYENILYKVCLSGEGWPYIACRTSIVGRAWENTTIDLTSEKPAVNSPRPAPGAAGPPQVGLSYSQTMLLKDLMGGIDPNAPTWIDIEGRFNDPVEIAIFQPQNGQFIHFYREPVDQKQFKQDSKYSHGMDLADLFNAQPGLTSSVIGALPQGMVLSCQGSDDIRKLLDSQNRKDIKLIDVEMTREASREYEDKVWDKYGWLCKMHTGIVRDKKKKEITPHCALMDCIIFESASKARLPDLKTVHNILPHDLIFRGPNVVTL
# Sequence of Cytochrome P450 3A4 (Homo sapiens) (P08684 whole entry, looked up): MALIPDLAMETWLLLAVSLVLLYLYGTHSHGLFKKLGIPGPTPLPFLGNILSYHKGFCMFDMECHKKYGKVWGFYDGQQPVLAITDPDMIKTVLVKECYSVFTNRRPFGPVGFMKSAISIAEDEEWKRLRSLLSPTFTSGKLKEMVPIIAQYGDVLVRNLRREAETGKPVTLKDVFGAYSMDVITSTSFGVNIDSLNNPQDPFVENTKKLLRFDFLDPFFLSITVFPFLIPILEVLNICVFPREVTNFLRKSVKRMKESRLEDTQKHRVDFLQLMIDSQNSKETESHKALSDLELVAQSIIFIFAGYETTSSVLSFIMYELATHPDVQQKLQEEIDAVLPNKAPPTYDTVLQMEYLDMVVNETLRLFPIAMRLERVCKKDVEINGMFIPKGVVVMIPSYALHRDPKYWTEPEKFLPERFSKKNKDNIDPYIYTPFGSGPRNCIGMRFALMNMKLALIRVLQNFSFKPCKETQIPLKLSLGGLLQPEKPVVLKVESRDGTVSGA
# Sequence of Alpha-galactosidase (Coffea arabica) (Q42656 whole entry, looked up): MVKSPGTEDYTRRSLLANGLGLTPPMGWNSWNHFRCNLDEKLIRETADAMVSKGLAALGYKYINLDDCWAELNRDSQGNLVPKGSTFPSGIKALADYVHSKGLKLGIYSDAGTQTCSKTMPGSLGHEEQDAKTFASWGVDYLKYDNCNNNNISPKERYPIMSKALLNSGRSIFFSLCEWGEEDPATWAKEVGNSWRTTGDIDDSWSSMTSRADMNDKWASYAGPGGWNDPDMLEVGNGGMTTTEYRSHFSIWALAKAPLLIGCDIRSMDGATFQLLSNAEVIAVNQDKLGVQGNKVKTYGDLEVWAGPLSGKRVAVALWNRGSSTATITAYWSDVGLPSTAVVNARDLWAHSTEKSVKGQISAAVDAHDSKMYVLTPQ
# Sequence of Cytochrome P450 2C19 (Homo sapiens) (P33261 whole entry, looked up): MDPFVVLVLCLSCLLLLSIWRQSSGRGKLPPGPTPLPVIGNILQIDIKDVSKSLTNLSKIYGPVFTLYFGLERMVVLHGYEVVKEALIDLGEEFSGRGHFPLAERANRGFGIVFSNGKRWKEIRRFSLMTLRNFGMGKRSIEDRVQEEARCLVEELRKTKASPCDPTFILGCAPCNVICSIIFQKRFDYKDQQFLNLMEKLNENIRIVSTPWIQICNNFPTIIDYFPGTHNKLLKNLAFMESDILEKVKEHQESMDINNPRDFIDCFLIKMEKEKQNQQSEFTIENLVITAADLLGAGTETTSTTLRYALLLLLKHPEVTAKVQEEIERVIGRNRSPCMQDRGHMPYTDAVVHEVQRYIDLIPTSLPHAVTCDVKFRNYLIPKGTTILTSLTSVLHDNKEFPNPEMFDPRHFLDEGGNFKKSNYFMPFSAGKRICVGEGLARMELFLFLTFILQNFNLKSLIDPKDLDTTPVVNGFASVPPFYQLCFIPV
# Sequence of Ubiquitin carboxyl-terminal hydrolase 1 (Homo sapiens) (O94782 whole entry, looked up): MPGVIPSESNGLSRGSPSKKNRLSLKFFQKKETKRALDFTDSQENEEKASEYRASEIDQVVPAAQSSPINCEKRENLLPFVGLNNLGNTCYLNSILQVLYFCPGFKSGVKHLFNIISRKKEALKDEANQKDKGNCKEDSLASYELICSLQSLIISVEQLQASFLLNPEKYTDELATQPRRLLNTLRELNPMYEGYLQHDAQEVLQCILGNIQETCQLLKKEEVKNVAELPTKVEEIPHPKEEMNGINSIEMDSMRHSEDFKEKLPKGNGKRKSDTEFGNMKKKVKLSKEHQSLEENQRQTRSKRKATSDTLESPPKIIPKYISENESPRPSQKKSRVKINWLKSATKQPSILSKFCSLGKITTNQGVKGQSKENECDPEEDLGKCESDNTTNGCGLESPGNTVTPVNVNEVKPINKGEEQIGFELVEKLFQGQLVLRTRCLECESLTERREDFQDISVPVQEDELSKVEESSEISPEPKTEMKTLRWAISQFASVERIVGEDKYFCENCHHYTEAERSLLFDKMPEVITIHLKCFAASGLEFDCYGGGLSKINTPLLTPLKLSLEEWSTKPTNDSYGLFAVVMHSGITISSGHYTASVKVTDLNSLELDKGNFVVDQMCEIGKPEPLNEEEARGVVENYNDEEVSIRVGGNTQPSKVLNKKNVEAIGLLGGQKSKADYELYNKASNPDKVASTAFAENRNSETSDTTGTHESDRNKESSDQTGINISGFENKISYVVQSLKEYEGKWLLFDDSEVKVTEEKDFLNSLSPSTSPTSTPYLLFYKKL
smiles,measurement,setting,value
C[C@H](CCC(=O)O)[C@H]1CC[C@H]2[C@@H]3[C@H](O)C[C@@H]4C[C@H](O)CC[C@]4(C)[C@@H]3CC[C@]12C,"parasite growth, % of DMSO control",[1],59.3%
same,"parasite growth, % of control (lower = inhibition)",[2],67.3%
same,"growth, % of control",[3],81.3%
same,Potency,[4],inactive
same,Potency,[5],inactive
same,Potency,[6],inactive
same,Potency,[7],inactive
CC=C1C2C=C(C)CC1(N)c1ccc(=O)[nH]c1C2 (stereo not drawn),"parasite growth, % of control (lower = inhibition)",[2],79.2%
same,"growth, % of control",[3],103%
same,Potency,[4],inactive
same,Potency,[5],inactive
same,Potency,[6],inactive
same,Potency,[7],inactive
COc1cccc2c1C(=O)c1c(O)c3c(c(O)c1C2=O)C[C@@](O)(C(=O)CO)C[C@@H]3O[C@H]1C[C@H](N)[C@H](OC2CCCCO2)[C@H](C)O1 (stereo partly drawn),Potency,[8],44.7 µM (active)
same,Potency,[9],5.62 µM (active)
same,Potency,[4],inactive
same,Potency,[5],6.11 µM (active)
same,Potency,[6],6.85 µM (active)
same,Potency,[10],7.94 µM (active)
same,Potency,[11],inactive
same,outcome,[12],inactive
same,Potency,[13],12.6 µM (active)
same,"activity change, negative = inhibition",[14],-97.2% and -91.8%
c1ccc(C(NCCNC(c2ccccc2)c2ccccc2)c2ccccc2)cc1,outcome,[15],inactive
same,Potency,[4],inactive
same,Potency,[5],inactive
same,Potency,[6],inactive
COc1ccc2ccc(=O)oc2c1CC=C(C)C,Potency,[16],15.8 µM (active)
same,Potency,[17],inactive
same,Potency,[4],inactive
same,Potency,[5],inactive
same,Potency,[6],inactive
same,Potency,[7],inactive
CN1CCC2(CCN3CCc4c(oc5ccccc45)C3C2)N(C)C1=O (stereo not drawn),Potency,[18],inactive
same,Potency,[4],inactive
same,Potency,[5],inactive
same,Potency,[6],inactive
CN(N=O)C(=O)N[C@H]1C(O)OC(CO)[C@@H](O)[C@H]1O (stereo partly drawn),Potency,[19],7.94 µM (active)
same,Potency,[4],inactive
same,Potency,[5],inactive
same,Potency,[6],inactive
same,Potency,[7],inactive
COC(=O)[C@H]1[C@H]2C[C@@H]3c4[nH]c5ccccc5c4CCN3C[C@H]2C[C@@H](OC(=O)c2cc(OC)c(OC)c(OC)c2)[C@@H]1OC,Potency,[4],inactive
same,Potency,[5],inactive
same,Potency,[6],inactive
same,Potency,[10],inactive
same,outcome,[20],inactive
same,outcome,[12],inactive
same,Potency,[21],inactive
same,Potency,[22],11.2 µM (active)
same,Potency,[23],inactive
same,Potency,[13],inactive
Clc1nccc2c1ccc1ccccc12,outcome,[24],inactive
same,Potency,[18],inactive
same,outcome,[15],inactive
same,Potency,[4],inactive
same,Potency,[5],inactive
same,Potency,[6],inactive
CCC[C@@H](C=O)NC(=O)[C@H](CC(C)C)NC(=O)[C@H](CC(C)C)NC(=O)OCc1ccccc1 (Cbz-Leu-Leu-[Nva]-aldehyde),Potency,[4],3.43 µM (active)
same,Potency,[5],5.44 µM (active)
same,Potency,[6],12.2 µM (active)
same,Potency,[21],714 nM (active)
same,Potency,[14],891 nM (active)
